IL-1B inflam inh: inflammasome signaling inhibition, IL-1 beta readout; AID 743279; 360,000 tested, 4.7% active; THP-1 LPS/ATP IL-1B secretion, AlphaLISA, 16 h; active compounds read low; activity change, % at 57.5 µM; in the data active = activity change below about -50%; inconclusive = mostly about -30% to -49%
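THP-1 cells pretreated 1 hr with compounds (up to 57.5 uM final), then stimulated with LPS (250 ng/mL final) plus ATP (1.25 mM final); secreted IL-1B measured by AlphaLISA after 16 hr, decreased signal indicating inhibition.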
TDP1 block: inhibitors of human tyrosyl-DNA phosphodiesterase TDP1; recombinant TDP1, AlphaScreen DNA substrate cleavage; 350,000 tested, 0.28% active; Potency, µM (top dose mostly 130 µM), most hits filed as inhibitors; note: nearly all actives have a fitted effect of over 40% in size
Target sequence (Q9NUW8 whole entry, looked up): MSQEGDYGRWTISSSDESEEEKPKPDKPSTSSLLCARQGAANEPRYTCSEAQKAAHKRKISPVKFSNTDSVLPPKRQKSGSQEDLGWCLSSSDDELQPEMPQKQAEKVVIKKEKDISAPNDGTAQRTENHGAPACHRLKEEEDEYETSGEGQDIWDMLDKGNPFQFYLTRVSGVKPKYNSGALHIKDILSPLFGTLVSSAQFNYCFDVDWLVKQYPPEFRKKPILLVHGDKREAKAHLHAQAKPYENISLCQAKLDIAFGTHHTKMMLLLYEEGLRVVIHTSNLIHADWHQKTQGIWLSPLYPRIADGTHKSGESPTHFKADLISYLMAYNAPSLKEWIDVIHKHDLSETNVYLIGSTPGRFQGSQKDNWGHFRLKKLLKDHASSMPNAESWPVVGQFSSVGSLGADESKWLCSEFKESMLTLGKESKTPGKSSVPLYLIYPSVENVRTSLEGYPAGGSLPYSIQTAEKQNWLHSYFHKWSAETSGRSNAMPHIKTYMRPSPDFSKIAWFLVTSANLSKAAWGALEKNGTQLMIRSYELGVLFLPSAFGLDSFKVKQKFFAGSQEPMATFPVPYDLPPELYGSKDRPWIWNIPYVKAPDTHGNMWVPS
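AlphaScreen read-out: signal falls as enzyme removes the 3' tyrosine-FITC from a 5'-biotinylated DNA oligo (15 nM, 5 min, RT). Enzyme was E. coli-made recombinant Tdp1 at 1 nM, exposed to compound for 15 min beforehand; beads 10 ug/ml, 10 min.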
HepG2 viability: counter-screen for TGF-b inhibitors: cytotoxicity in HepG2 cells | HepG2 CAGA-GFP viability, ATP luminescence, 18 h | Potency, µM (titrated, usually from 46.1 µM), hits mostly cytotoxic | 410,000 tested, 0.76% active | AID 588856
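HepG2 CAGA-GFP cells (1000/well, DMEM with 1% FBS) received compound, then TGF-beta at 500 pg/mL final, and were incubated 18 hours at 37 degrees C. Viability was read by CellTiter-Glo luminescence. Media-only wells were set as complete cell-killing and DMSO as no toxicity.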
DT40 TDP1 no CPT: qHTS for Inhibitors of human tyrosyl-DNA phosphodiesterase 1 (TDP1): qHTS in cells in absence of CPT | DT40 Tdp1-/- hTDP1 cells, no CPT, ATP luminescence, 48 h | Potency, µM (highest dose often 46.2 µM), actives largely listed as inhibitors | 420,000 tested, 15% active | AID 686978, 2013; note: nearly all actives have a fitted effect of over 55% in size
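No-CPT arm: Tdp1-/-;hTDP1 DT40 cells (400/well) plus compounds, incubated ≥48 hr at 37 °C. Readout CellTiter-Glo luminescence.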
TDP1 cell CPT: DT40-hTDP1 cell growth loss with CPT; chicken DT40 Tdp1-/-;hTDP1 cells + 20 nM CPT, ATP luminescence, 48 h; Potency, µM (highest dose often 46.2 µM), usual class: inhibitors; 420,000 tested, 12% active; note: nearly all actives have a fitted effect of over 55% in size
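Chicken DT40 Tdp1-/- cells complemented with human TDP1, 400 cells/well, exposed to compounds plus 20 nM camptothecin for at least 48 h at 37 C; viability read as ATP content by CellTiter-Glo luminescence.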
TGFb SMAD3 inh: blocks TGF-b signaling | HepG2 CAGA-GFP TGF-b/SMAD3 reporter, GFP fluorescence, 18 h; TGF-beta stimulated, 500 pg/mL final | Potency, µM (series often up to 46.1 µM), most hits filed as inhibitors | 410,000 tested, 1.2% active; note: nearly all actives have a fitted effect of over 65% in size
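GFP signal (ex488/em500-530) from TGF-beta-stimulated HEPG2 CAGA-GFP cells, 500 pg/mL final, 18 h at 37 degrees C in DMEM plus 1% FBS, normalized to unstimulated and DMSO-stimulated controls.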
Hits are given with their value; 0 = inactive; ? = inconclusive; - = no result given; ! = a repeat was not active; [ ] = another dose, or the depositor's remark. An excerpt weighted towards active compounds, which were near 18% of everything screened. Unless noted, calls come from the whole dose curve; as a rule, active = well fitted curve in the direction sought with a large enough effect; inconclusive = small, poorly fitted or top-dose-only effect, or another doubt; inactive = no such curve, though single readings can be large; an effect the other way counts as inactive or inconclusive.

SMILES	IL-1B inflam inh	TDP1 block	HepG2 viability	DT40 TDP1 no CPT	TDP1 cell CPT	TGFb SMAD3 inh
COc1ccc(C2=NN(C(=O)CCCC(=O)O)C(c3cn(-c4ccccc4)nc3-c3ccccc3)C2)cc1 (configuration not stated)	0	-	0	?	0	0
CCC1=C(OC(=O)N(CC)CC)N2C(=O)OC(=NCCc3c[nH]c4ccccc34)[C@]2(Cc2ccccc2)[C@H]2C1=CC[C@H]1C(=O)N(c3ccccc3)C(=O)[C@H]12	0	0	0	?	?	0
COc1ccc(-c2nc(CN3CCC(C(=O)NCCCN4CCN(c5ccccc5F)CC4)CC3)c(C)o2)cc1OC	-	0	0	1.2µM	?	?
Cc1ccc(S(=O)(=O)N2CC3C(=O)C[C@@H](c4ccccc4)N(S(=O)(=O)c4ccccc4Cl)C3CC2c2ccccc2)cc1 (some centres not stated)	0	-	-	0	0	-
COCCCNc1oc(/C=C/c2cc(OC)c(OC)c(OC)c2)nc1C#N	-	0	0	23µM	?	0
CCn1c(=O)cc(SCC(=O)NCc2ccc(C)cc2)c2ccccc21	0	0	0	25.9µM	?	0
COc1ccc(NC(=O)CSc2ccc(NC(C)=O)cc2)cc1S(=O)(=O)N1CCOCC1	0	0	0	0	0	0
O=C(CNc1ccc2ccccc2c1)N/N=C/c1ccc(C(=O)O)cc1	0	0	0	0	0	0
Cc1c(C(=O)N2CCCCC2)c(S(=O)(=O)NCc2ccc(Cl)cc2)c(C)n1C	0	0	0	0	?	0
COc1cccc(C(=O)N(Cc2ccccc2)Cc2cc3cc4c(cc3[nH]c2=O)OCCO4)c1	0	0	0	21µM	13µM	0
Cc1ccc(NC(=O)CCn2nc(-c3ccccc3)c3ccccc3c2=O)c(C)c1	-	0	0	?	21µM	?
S=c1[nH]nc(-c2cccnc2)n1/N=C/c1ccc(Br)s1	0	-	0	0	0	0
COc1ccc(/C=N/NC(=O)c2ccn[nH]2)cc1COc1ccc(F)cc1	0	0	0	?	16.4µM	0
Cc1cc(Br)cc2c1N(Cc1ccccc1OC(C)C)C(=O)C2=O	-	0	10µM	4.1µM	21µM	-
Cc1ccccc1-n1c(SCC(=O)NC2CCS(=O)(=O)C2)nc2ccccc2c1=O (configuration not stated)	0	0[0.505 µM]	0	?	?	0
CC(C)(CNC(=O)Cc1ccc(Br)cc1)N1CCOCC1	0	-	0	0	0	0
CCOc1cccc2sc(N(Cc3cccnc3)C(=O)c3ccco3)nc12	-	0	0	?	?	?
COc1cccc(CNC(=O)c2ccc3nc(-c4ccccc4)c(-c4ccccc4)nc3c2)c1OC	-	0	0	?	23µM	0
COC(=O)[C@]1(CC(C)C)N[C@H](c2ccc(-c3ccc4c(c3)OCO4)cc2)[C@@H]2C(=O)N(C)C(=O)[C@@H]21	0	0	0	?	?	0
CC(C)N(Cc1nc(-c2ccc(Cl)cc2)no1)Cc1nccn1C	0	0	0	16µM	?	0
O=C(O)c1ccccc1C(=O)Nc1cccc([N+](=O)[O-])c1	0	0	0	0	0	0
CC(C)NC(=O)CCn1nc(-c2ccc(Cl)cc2)c2ccccc2c1=O	0	0	0	0	?	0
CCC/C(=C1/c2ccccc2C(=O)N1c1ccccc1)c1ccc2c(c1)OCO2	0	0	0	?	?	0
COc1ccc2cc(C(=O)C3CCCN(C(=O)CCc4cnn(C)c4)C3)ccc2c1 (configuration not stated)	-57	-	0	?	?	0
COC(=O)c1ccccc1NC(=O)c1nc(S(=O)(=O)Cc2ccccc2)ncc1Cl	0	0	0	1.3µM	2.9µM	0
SMILES	IL-1B inflam inh	TDP1 block	HepG2 viability	DT40 TDP1 no CPT	TDP1 cell CPT	TGFb SMAD3 inh
COCCN(C(=O)COC(=O)COc1ccc2c(c1)CCC2)c1c(N)n(Cc2ccccc2)c(=O)[nH]c1=O	0	-	0	0	0	0
O=C(O)c1ccccc1C(=O)NNC(=O)C(c1ccccc1)c1ccccc1	0	0	0	0	0	0
CCNc1ccc(S(=O)(=O)N2CCOCC2)cc1NCC(=O)Nc1cccc(Br)c1	0	-	0	2.59µM	7.31µM	?
O=c1c2oc3ccccc3c2n(Cc2ccccc2F)c(=O)n1Cc1ccccc1	-	0	0	0	0	0
COc1ccc(C2/C=C\CN(S(=O)(=O)c3ccc(C)cc3)C(Cc3ccccc3)C(=O)N2Cc2ccc(F)cc2)cc1 (configuration not stated)	-	0	0	-	-	0
Cc1nc2ccc(C(=O)Nc3cccc([N+](=O)[O-])c3)cc2s1	0	0	0	18µM	?	0
Cc1ccc(NC(=O)c2noc(C(C)C)c2[N+](=O)[O-])cc1	0	0	0	18µM	13µM	0
OCCNCc1cc(Br)ccc1OCc1ccc(Cl)cc1	?	0	0	29.1µM	20.6µM	?
Cc1cccc(NS(=O)(=O)c2ccc(C)c(C(=O)NCC(c3cccs3)N(C)C)c2)c1 (configuration not stated)	0	0	0	?	18.4µM	0
Cc1cccc(CSCCNC(=S)Nc2ccccc2)c1	?	0	0	18µM	?	0
C[C@@H](CN=[N+]=[N-])CN1CC[C@H](C(C)(C)C)CCC1=O	0	-	0	13µM!	11µM!	?
CCN(CC)C(=O)C1CCN(c2cc(C)nc3c(-c4ccc(OC)c(OC)c4)c(C)nn23)CC1	-	0	0	?	0	0
COc1ccc(OC)c(CNc2ncnc3c2nc2n3CCCC2)c1	-	0	0	?	13µM	0
O=C(CSc1ncn[nH]1)N1N=C2/C(=C/c3ccco3)CCCC2C1c1ccco1 (configuration not stated)	-60	0	0	?	?	0
O=C(CN(C1CCCCC1)S(=O)(=O)c1ccc(F)cc1)NCC1CCCO1 (configuration not stated)	-106	-	7.1µM	7.3µM	8.2µM	4.5µM
CC(C)(Cc1ccc(O)cc1)NC(=O)SCc1ccccc1	?	-	0	?	0	?
O=C(COC(=O)c1ccco1)NC1CCCCC1	0	0	0	0	0	0
C=CCn1c(CNC(=O)c2ccccc2F)nnc1SCC(=O)N1CCOCC1	0	0	0	0	0	0

Screening results: PubChem, National Center for Advancing Translational Sciences (NCATS)
